Screens: PubChem, National Center for Advancing Translational Sciences (NCATS)
Most compounds without a hit are left out; they make up all but 14% or so of the library.
HCMV inh: qHTS Assay for inhibitors of the human cytomegalovirus (HCMV); HFF cells, HCMV-luciferase reporter, 72 h; active compounds read low; activity change, negative = inhibition, % at 57.5 µM; hit rate 4.5% among 410,000; AID 1259415, 2018; in the data active = activity change below about -60%; inconclusive = no clear call, values can overlap the other calls; inactive = above about -39%
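HFF cells seeded 16 h at 37C, treated with compounds, infected with luciferase-reporter HCMV at MOI 1 PFU/cell; luciferase read at 72 h post infection, normalized to buffer-only and Salinomycin controls.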
Pf growth 48h: Primary qHTS for delayed death inhibitors of the malarial parasite plastid, 48 hour incubation; P. falciparum luciferase growth in erythrocytes, 48 h; Potency, µM (top dose mostly 28.7 µM), for the others: at the highest dose activity change, negative = inhibition, usual class: inhibitors; hit rate 5.9% among 310,000; AID 504832, 2011; also: potency is read from the fitted curve at half-maximal effect
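Growth was read as firefly luciferase luminescence after a 48 h, 37 C, 5% CO2 exposure of compounds to reporter-bearing P. falciparum cultures (0.1% parasitemia, 2% hematocrit final) in Albumax-supplemented RPMI 1640.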
FBPA Giardia inh: qHTS Assay for Inhibitors of Fructose-1,6-bisphosphate Aldolase from Giardia Lamblia; AID 2451, 2010; Potency, µM (series often up to 59.6 µM), for inactives: at the top dose activity, negative = inhibition, usual class: inhibitors; purified Giardia FBPA; hit rate 0.71% among 290,000; A8B2U2; also: potency is read from the fitted curve at half-maximal effect; nearly all actives have a fitted effect of over 55% in size
Target sequence (A8B2U2 whole entry, looked up): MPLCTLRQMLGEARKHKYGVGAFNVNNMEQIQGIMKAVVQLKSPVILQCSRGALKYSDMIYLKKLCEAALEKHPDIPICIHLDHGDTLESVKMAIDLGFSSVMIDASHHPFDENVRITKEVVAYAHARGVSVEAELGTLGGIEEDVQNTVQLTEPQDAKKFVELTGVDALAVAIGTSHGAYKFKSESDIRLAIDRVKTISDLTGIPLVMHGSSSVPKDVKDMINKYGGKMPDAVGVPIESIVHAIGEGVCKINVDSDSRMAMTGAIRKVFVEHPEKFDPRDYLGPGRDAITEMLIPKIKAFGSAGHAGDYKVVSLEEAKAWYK
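Giardia FBPA (40 nM reagent) was preincubated 10 min at RT with compound (up to 57.5 uM final), then substrate plus GAPDH/TPI/NAD/arsenate coupling system with diaphorase/resazurin was added; resorufin fluorescence (525/598 nm) was read after 20 min.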
Pf growth 96h: Primary qHTS for delayed death inhibitors of the malarial parasite plastid, 96 hour incubation | Potency, µM (top dose mostly 28.7 µM), for inactives: top-dose activity change, negative = inhibition, hits mostly inhibitors | P. falciparum luciferase reporter growth, 96 h | AID 504834, 2011 | hit rate 6.9% among 320,000; also: potency is read from the fitted curve at half-maximal effect
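Delayed-death screen, second-generation endpoint: infected erythrocytes, 2% hematocrit, 0.05% parasitemia final; 96 hours at 37 C, 5% CO2; luciferase detection reagent; luminescence decrease equals reduced growth.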
Sm TGR inh: qHTS Assay for the Inhibitors of Schistosoma Mansoni Peroxiredoxins | Schistosoma mansoni thioredoxin glutathione reductase (TGR), Q962Y6 | purified TGR, DTNB reduction, TNB absorbance 405 nm | Potency, µM (top dose mostly 114 µM), for inactives: at the highest dose activity change, negative = inhibition, actives largely listed as inhibitors | hit rate 3% among 360,000 | AID 485364, 2010; also: potency is read from the fitted curve at half-maximal effect; nearly all actives have a fitted effect of over 60% in size
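TGR 20 nM + NADPH 100 uM (dispensed conc.), cpd preinc 15 min RT; start with NADPH (500 uM addition) then DTNB (15 mM addition). Kinetic TNB absorbance, 405 nm filter. Four-parameter Hill fit across titration.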
Starred values were filed as active, the others as inactive; ? = inconclusive; nt = no result shown; [ ] = dose if it differs, or a comment. Unless noted, calls follow the shape of the dose curve; as a rule, active = well fitted curve in the direction sought with a large enough effect; inconclusive = small, poorly fitted or top-dose-only effect, or another doubt; inactive = no such curve, though single readings can be large; an effect the other way counts as inactive or inconclusive. % is scaled to controls: 0 for no effect and ±100 for the full control effect.

SMILES | HCMV inh | Pf growth 48h | FBPA Giardia inh | Pf growth 96h | Sm TGR inh
COC(=O)[C@@H]1[C@@H](CO)[C@@H]2Cn3c(ccc(Br)c3=O)[C@H]1N2C(=O)CN(C)C | 18.9 | nt | nt | nt | nt
CC(=O)CCc1c(C)[nH]c2ccccc2c1=O | 94.3 | -20.4% | -7.9% | nt | -2.7%
O=S(=O)(Nc1ccc(-n2cnnn2)cc1)c1ccc(Cl)s1 | 14.2 | nt | nt | nt | nt
CCC1OC(=O)C(C)[C@@H](O[C@H]2C[C@@](C)(OC)C(O)C(C)O2)C(C)[C@@H](O[C@@H]2OC(C)CC(N(C)C)C2O)[C@@](C)(O)CC(C)CN(C)C(C)C(O)[C@]1(C)O (some centres undefined) | nt | nt | 8.0% | nt | nt
O=C(Nc1cccnc1)Nc1cc(Cl)cc(Cl)c1 | -60.9* | ? | -1.0% | ? | -0.1%
C=CCSC1=N/C(=C\c2ccc(C(=O)O)cc2)C(=O)S1 | 2.7 | 11.7% | -13.6% | 0.0% | nt
Cc1nc(-c2ccc(S(=O)(=O)NCc3ccc(OC(C)C)cc3)cc2)co1 | -18.9 | nt | nt | nt | -8.7%
O=C(CN1C(=O)NC2(CCCC2)C1=O)OCCOc1ccc(Br)cc1 | -34.4 | 39.9% | nt | 35.5% | 0.6%
CC(C)CO/N=C1/C[C@@H](O)[C@@H](O)[C@@H]2[C@@H]3C(=O)N(C4CCCCC4)C(=O)[C@H]3CC[C@H]12 | nt | nt | -1.0%[12.9 µM] | nt | nt
NS(=O)(=O)c1ccc(NC(=S)Nc2ccn(Cc3cccc4ccccc34)n2)cc1 | -79.3* | ? | -3.8% | 0.0% | -12.4%
Oc1ccc2ccccc2c1C1Nc2cccc3cccc(c23)N1 | 17.7 | ? | -28.9% | nt | -34.5%
CCCC(=O)Nc1ccc(S(=O)(=O)N2CCCC2)cc1 | 60.7 | 24.4% | 5.7% | nt | -6.9%
Cc1c(C)n(Cc2ccccc2)c2ncnc(NN)c12 | -73.4* | 8.1%[0.00184 µM] | -5.4% | -7.5% | -4.6%
CCCC1S/C(=N/N=C/c2cccs2)NC1=O (centres undefined) | 27.3 | 12.1% | -1.8% | 0.0% | -31.1%
Cc1nc(NCc2ccccc2)c2nc(-c3ccccc3)n(C(C)CN(C)C)c2n1 (centres undefined) | nt | nt | -0.7% | nt | nt
CCc1cc(C(=O)Nc2cc(S(=O)(=O)N(CC)CC)ccc2N2CCOCC2)sc1C | -25.7 | ? | nt | 9.28µM* | -10.3%
O=C(C[C@H]1CC[C@@H](NC(=O)Cc2cccnc2)[C@@H](CO)O1)NCc1ccc2c(c1)OCO2 | -38.2 | nt | nt | nt | nt
CN1C(=O)C(=Cc2coc3ccccc3c2=O)C(=O)N(C)C1=O | 13.8 | 53.4% | -1.8% | 30.4% | 10µM*
COc1cc(-c2nc(-c3cccc(Cl)c3)c(-c3ccccc3)[nH]2)cc(OC)c1OC | -32.9 | nt | nt | nt | 2.2%
CCCN(CCC)C(=O)c1cn(CC)c2ccc(S(=O)(=O)N3CCCCC3)cc2c1=O | -31.7 | ? | 4.1% | ? | -15.6%
COc1ccc(C2=C/C(=C\c3ccccc3OC(C)=O)C(=O)O2)cc1 | 14.8 | 27.7% | 9.3% | 36.7% | ?
CC(C)n1c(N2CCN(CC(=O)Nc3ccc4c(c3)OCCO4)CC2)nc2ccccc21 | -37.8 | ? | ? | 5.86µM* | -3.7%
CCCC1=Nc2cc(C(=O)NCCCOC(C)C)ccc2Sc2ccccc21 | ? | 11.7µM* | 4.8% | 10.1% | -16.4%
COc1ccc(Cc2n[nH]c(=S)n2-c2cc(C)ccc2C)cc1OC | -11.9 | nt | nt | nt | nt
COc1ccc(NC(=O)C2C3C=CC(O3)C2C(=O)O)cc1 (centres undefined) | 19.4 | 13.5% | -4.6% | ? | 44.7µM*
SMILES | HCMV inh | Pf growth 48h | FBPA Giardia inh | Pf growth 96h | Sm TGR inh
COC(=O)C1=C(C)NC2=C(C(=O)CC(C)(C)C2)C1c1cn(Cc2ccc(Br)cc2)nc1-c1ccccc1 (centres undefined) | nt | 13.1µM* | -4.1% | ? | 34.3%
CC(Oc1ccccc1)C(=O)Nc1ccc(S(=O)(=O)N2CCN(C)CC2)cc1 (centres undefined) | -19.0 | ? | nt | 0.0657µM* | -4.7%
COc1ccccc1NS(=O)(=O)c1cc(NC(=O)c2ccc(Cl)nc2)ccc1Cl | -98.1* | 1.65µM* | -3.4% | 3.29µM* | -11.6%
Cc1ccc2c(=O)n3c(nc2c1)C(C)NC(=O)c1cccnc1-3 (centres undefined) | 2.8 | nt | nt | nt | nt
O=C(CN(C(=O)CCC(=O)Nc1ccccn1)c1ccc(F)cc1)NCCc1ccccc1 | -37.0 | -8.8% | 14.3% | -17.4% | -5.0%
Cc1ccc(Cl)cc1N1CCN(C(=O)c2ccc(CS(=O)(=O)c3ccc(Br)cc3)o2)CC1 | -68.0* | nt | nt | nt | 2.1%
O=C(c1ccc2c(c1)N(Cc1ccccc1F)C(=O)c1ccccc1S2=O)N1CCOCC1 (centres undefined) | 17.7 | nt | nt | nt | -6.2%
Cc1sc2ncnc(NCC3COc4ccccc4O3)c2c1C (centres undefined) | -78.9* | 10.7% | 3.2% | ? | 1.4%
COc1ccc(C(c2nnnn2C2CCCCC2)N2CCN(c3ccc(OC)cc3)CC2)cc1 (centres undefined) | -21.3 | 11.7µM* | -2.6% | nt | -12.2%
Nc1nc(N)c2cc(S(=O)(=O)c3ccc4ccccc4c3)ccc2n1 | -82.0* | nt | nt | nt | nt
Cc1ccc2c(c1)N(CC(=O)N1CCCCC1)C(=O)C(C)O2 (centres undefined) | -6.0 | 2.0% | 0.5% | 9.28µM* | -5.0%
CCN(CC)CCOC(=O)c1ccc(NC(=O)CCn2c(=O)oc3ccccc32)cc1 | 23.7 | nt | nt | nt | -3.3%
COc1ccc2c(c1)c1c(c(=O)n(-c3cccc(C)c3)c(=O)n1CC(=O)Nc1c(C)cc(C)cc1C)n2C | 25.1 | nt | nt | nt | 4.4%
CCOc1ncccc1C(=O)NC(C)CCc1ccccc1 (centres undefined) | ? | -7.2%[0.00184 µM] | 13.0% | 2.1% | 10.7%
CCCCCCC(=O)Cc1cc(OC)c(OC)cc1C=C(C(=O)OCC)C(=O)OCC | nt | ? | -6.1%[12.9 µM] | ? | 39.8µM*
Cc1ccc(S(=O)(=O)NCC(c2cccnc2)N2CCOCC2)cc1 (centres undefined) | -79.1* | 13.9% | 0.7% | -0.9% | -3.9%
COc1ccc(-c2cn3nc(N4CCC(C(=O)Nc5cccc(OC)c5)CC4)sc3n2)cc1 | 0.0 | nt | nt | nt | -10.9%
CC(C)[C@@]1(c2ccc(Cl)cc2)ON(c2ccccc2C(F)(F)F)C1=O | nt | 2.08µM* | nt | 2.33µM* | 1.1%
Cc1nn(C)c(C)c1NC(=O)CN1CCC(O)(c2ccc3c(c2)OCO3)CC1 | -8.1 | 11.5% | 5.8% | 10.4µM* | 1.3%
O=C(Nc1ccc2nc(-c3ccccc3)[nH]c2c1)c1cccs1 | -79.4* | nt | -16.6% | ? | 0.0%
CCOC(=O)N1CCN(C(=O)Cn2nc(C)c3sc4ccccc4c3c2=O)CC1 | 12.0 | ? | 1.5%[12.9 µM] | 10.4µM* | 9.6%
